Screening results from PubChem BioAssay.
AMA1-RON2 inh = AMA1-RON2 (P. falciparum) interaction inhibition; AlphaScreen AMA1-biotinylated RON2 peptide binding; Potency, µM (highest dose often 58.2 µM), usual class: inhibitors; actives 0.2% (n = 360,000); AID 720542; also: nearly all actives have a fitted effect of over 45% in size
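AMA1 (3D7) with his tag at 25 nM final met compounds first, then biotinylated RON2 peptide at 25 nM; detection used donor plus acceptor beads, 10 µg/mL apiece, read by AlphaScreen after 30 min at room temperature.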
Pf growth 96h = P. falciparum growth inhibition at 96 hours | AID 504834 | actives 6.9% (n = 320,000) | P. falciparum luciferase reporter growth, 96 h | Potency, µM (titrated, usually from 28.7 µM), hits mostly inhibitors
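Two parasite generations (96 h, 37 C, 5% CO2) of compound exposure in infected erythrocytes (0.05% parasitemia, 2% hematocrit). Luciferase-reporter P. falciparum; decreased luminescence indicates inhibited growth, aimed at apicoplast-acting delayed death.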
Sm TGR block = blocks Schistosoma mansoni thioredoxin glutathione reductase. Potency, µM (top dose mostly 114 µM), actives largely listed as inhibitors. AID 485364. Q962Y6. purified TGR, DTNB reduction, TNB absorbance 405 nm. actives 3% (n = 360,000); also: nearly all actives have a fitted effect of over 60% in size
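TGR 20 nM + NADPH 100 uM (dispensed conc.), cpd preinc 15 min RT; start with NADPH (500 uM addition) then DTNB (15 mM addition). Kinetic TNB absorbance, 405 nm filter. Four-parameter Hill fit across titration.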
NS1 function inh = blocks influenza NS1 protein function; Potency, µM (highest dose often 46.1 µM); actives 0.4% (n = 270,000); AID 2326; calls by dose curve; also: actives are rising curves; nearly all actives have a fitted effect of over 50% in size
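Compounds were scored for reversing the slow growth caused by influenza A NS1 in S. cerevisiae, measured by optical density at 600 nm. Assay medium contained 2% galactose at pH 6.0; NS1-free yeast of the same strain were the positive control.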
Pf growth 48h = P. falciparum growth inhibition at 48 hours (one generation); actives 5.9% (n = 310,000); P. falciparum luciferase growth in erythrocytes, 48 h; Potency, µM (top dose mostly 28.7 µM), actives largely listed as inhibitors
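A one-generation exposure of luciferase-tagged malaria parasites in RPMI 1640/Albumax erythrocyte culture, 37 C and 5% CO2. Inhibition is inferred from decreased luminescence after adding detection reagent.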
Large screens that a line does not name were inactive; ! = not confirmed by another sample. In the library only some 11% were active in any assay of this set; here they are far more common. Unless noted, calls follow the shape of the dose curve; as a rule, active = well fitted curve in the direction sought with a large enough effect; inconclusive = small, poorly fitted or top-dose-only effect, or another doubt; inactive = no such curve, though single readings can be large; an effect the other way counts as inactive or inconclusive.

CCC(C)(C)n1nnnc1C(c1ccc2ncccc2c1)N1CCCC(C)C1 (centres undefined)	Pf growth 96h 10µM, Pf growth 48h inconclusive
CCCC(=O)N(Cc1cc2cccc(C)c2[nH]c1=O)c1ccccc1OC	Pf growth 48h 12µM
COc1ccc2nc(C)cc(NCc3ccc(F)cc3)c2c1	Pf growth 96h 2.6µM, Pf growth 48h inconclusive
O=C(NCCc1ccccn1)c1ccc(OC2CCN(Cc3ccccn3)CC2)cc1	none
Cc1cc(C(C)c2ccccc2)c(O)c(CN2CCOCC2)c1C (centres undefined)	Pf growth 48h 1.9µM
CCCC(C(=O)NCCC(C)C)N(Cc1ccccc1Cl)C(=O)c1snc(C(N)=O)c1N (centres undefined)	none
COCCN=C1N[C@@H](c2ccccc2)C(C(=O)OC)=C(C)N1Cc1ccccc1	Pf growth 96h inconclusive, Sm TGR block 22µM!
CC(=O)OC(C)(C)/C=C/C(=O)[C@](C)(O)C1[C@H](O)C[C@@]2(C)C3CC=C4C(C=C(O[C@@H]5O[C@H](CO)[C@@H](O)[C@H](O)[C@H]5O)C(=O)C4(C)C)[C@]3(C)C(=O)C[C@]12C (some centres undefined)	none (no result: Pf growth 96h, Sm TGR block, NS1 function inh, Pf growth 48h)
NC(=O)c1nsc(C(=O)N(Cc2ccco2)C(C(=O)NC2CCCC2)c2ccc(O)cc2)c1N (centres undefined)	Pf growth 48h inconclusive
Cc1cccc(Nc2nnc(SC(C)C(=O)NC3CC3)s2)c1 (centres undefined)	Pf growth 96h 10µM, Pf growth 48h 13µM (no result: NS1 function inh)
Oc1ccc(CNC2CCCCC2)cc1	Pf growth 48h 12µM (no result: Pf growth 96h)
Cc1cnc(C(=O)NC2CC(C)(C)Cc3c2cnn3-c2ccccc2)cn1 (centres undefined)	none
COc1ccc2c(c1OC)C(=O)N1N=C(c3ccccc3)CC21 (centres undefined)	Pf growth 96h inconclusive, Pf growth 48h 4.1µM
CC1=C(C(=O)OCC2CCCO2)C(c2ccc(C)o2)C2=C(CC(c3ccc(F)cc3)CC2=O)N1 (centres undefined)	Sm TGR block inconclusive, Pf growth 48h inconclusive
Cc1nc(NC(=O)CSc2nnnn2C)sc1C	none
O=C1CNC(=S)N1CCOc1ccccc1	none
CCN(CC(=O)Nc1c(F)cccc1F)C(=O)c1nn(C)c(=O)c2ccccc12	none (no result: NS1 function inh)
CC(C)CCC1(C)NC(=O)N(CC(=O)NCC(=O)Nc2ccc(F)c(F)c2F)C1=O (centres undefined)	none (no result: Pf growth 96h, Sm TGR block, NS1 function inh, Pf growth 48h)
COc1cc(/C=C/C(=O)OCC(=O)NC2CCS(=O)(=O)C2)ccc1OC(F)F (centres undefined)	Pf growth 48h inconclusive (no result: NS1 function inh)
Cc1cc(C(=O)N2CCN(C(c3ccccc3)c3ccccc3)CC2)no1	Pf growth 96h inconclusive, Pf growth 48h 9.3µM
O=C1c2ccccc2CN2C(=O)c3ccccc3CN12	Pf growth 96h 3.7µM!
CC(=O)Nc1sc(-c2ccccc2)nc1-c1ccccc1	AMA1-RON2 inh inconclusive, Pf growth 96h 4.7µM (no result: NS1 function inh)
O=C(C(=O)c1ccc(O)cc1)c1ccccc1	NS1 function inh inconclusive
O=C(CCCn1c(=O)[nH]c2ccsc2c1=O)N1CCCCC1	none
Cc1nnsc1C(=O)N1CCN(c2cc(C(F)(F)F)ccn2)CC1	Pf growth 48h inconclusive
Cc1ccc(Nc2cc(Cl)nc(N)n2)c([N+](=O)[O-])c1	none (no result: Pf growth 96h, Sm TGR block, NS1 function inh, Pf growth 48h)
CC/C(=N/Nc1ccccc1)c1cnnc(-c2ccccc2)n1	Pf growth 96h 0.1µM, Pf growth 48h 0.13µM
CC(C)c1nc(C(=O)N2CCCC(N3CCN(c4cccc(Cl)c4)CC3)C2)cs1 (centres undefined)	Pf growth 96h 3.7µM, Pf growth 48h inconclusive
CCN(CC)S(=O)(=O)c1ccc(N2CCCC2)c(NC(=O)Cc2ccccc2)c1	Pf growth 96h inconclusive, Pf growth 48h inconclusive
N#Cc1ccc(S(=O)(=O)N2CCC(Oc3cccc(C(F)(F)F)c3)CC2)cc1	none (no result: AMA1-RON2 inh, Pf growth 96h, NS1 function inh, Pf growth 48h)
O=[N+]([O-])c1ccccc1/C=C/C=N/Nc1ccc(S(=O)(=O)Nc2ccc(Cl)cc2)cc1[N+](=O)[O-]	AMA1-RON2 inh inconclusive, Pf growth 48h 12µM (no result: NS1 function inh)
CCN(CC)S(=O)(=O)c1cc(C)ccc1NC(=S)Nc1cccnc1	Sm TGR block 22µM (no result: NS1 function inh)
O=C(CC1C(=O)NCCN1Cc1ccccc1C(F)(F)F)NCCN1CCCCC1=O (centres undefined)	Pf growth 96h inconclusive, Sm TGR block inconclusive
c1ccc(CNc2c3ccccc3nc3ccccc23)cc1	Pf growth 96h inconclusive, Pf growth 48h 2.9µM
CCCCn1c(=N)n(CC(O)COc2ccc(C)cc2)c2ccccc21 (centres undefined)	Pf growth 48h 2.33µM (no result: Pf growth 96h)
CCOC(=O)C1CCCN(S(=O)(=O)c2c(C)noc2C)C1 (centres undefined)	none
Cc1ccc(Cn2c(CO)cnc2SCC(=O)Nc2ccc(C)c(Cl)c2)cc1	none (no result: AMA1-RON2 inh, Pf growth 96h, NS1 function inh, Pf growth 48h)
CCOC(=O)N1CCC(NC(=O)c2sc3nc4n(c(=O)c3c2C)CCCC4)CC1	Pf growth 96h 2.33µM (no result: Pf growth 48h)
